Potency data for 59 compounds are collected here from PubChem BioAssay AID504465 (National Center for Advancing Translational Sciences (NCATS), 2011).

SMILES strings stand for the structures. Hit rate of the full screen: of about 2,100 compounds, about 210 (10%) were called active. Roughly 53% stayed inconclusive and do not appear here. The call rests on the fitted dose curve; in most records, active means well fitted inhibition curve with a large enough effect; inconclusive means small, poorly fitted or top-dose-only effect, or effect the other way; inactive means no such curve, though single readings can be large or run the other way. This is one part of the list. Entries that show only a call come without a potency.
Potency means the concentration at half of the fitted maximal effect.

The assay can be described thus: IN Cell qHTS Assay for Inhibitors of the mTORC1 Signaling Pathway in MEF (Tsc2-/-, p53-/-) Cells: Sytravon. Further: nearly all actives have a fitted effect of over 60% in size. The conditions noted are these: phospho-rpS6 immunofluorescence, 24 h; series mostly up to 38.3 µM. The source says: NIH Molecular Libraries Probe Production Centers Network [MLPCN] NIH Chemical Genomics Center [NCGC] MLPCN Grant: NS059428-01 Assay Submitter (PI): Blenis, John; Hoffman, Greg; Harvard University NCGC Assay Overview: Thee mammalian target of rapamycin (mTOR) is an intracellular serine/threonine kinase Aberrant regulation of mTOR signaling plays a causative role in a number of human diseases, including cancer, benign tumors such as lymphangioleiomyomatosis (LAM) and Tuberous Sclerosis Complex (TSC), and metabolic diseases such as diabetes and obesity. This project aims to identify inhibitors of ribosomal protein S6 (rpS6) phosphorylation. The phosphorylation of rpS6 is a key event downstream of mTOR activation. The assay uses a phospho-specific antibody of phospho-rpS6 to detect inhibitors of mTOR activation. Mutations in the Tsc1 and Tsc2 genes are the underlying genetic lesions responsible for TSC, causing constitutive activation of the mTORC1 pathway and leading to profound effects on cell metabolism. Aberrant metabolism in cancer has recently received significant attention as a target to develop therapeutic agents in the treatment of cancer1. As Tsc2-/- cells have lost the ability to respond to energy and growth factor deprivation, these cells are unable to properly down regulate cellular biosynthetic processes in response to metabolic stress, and are thus extremely sensitive to glucose deprivation-induced death.2 A central goal of this project is to explore the unique cell survival and metabolic properties of cells with Tsc1 or Tsc2 by screening for compounds that selectively target the Tsc2-/- MEFs by screening both Tsc2-/- and WT MEF cell lines. We hope to better understand these aspects of TSC physiology in order to exploit them for therapeutic benefit.
NCGC IN Cell Assay Protocol: For quantitative high throughput analysis of mTORC1 signaling, we developed a cell-based assay for immuno-fluorescence based detection of rpS6 phosphorylation on the Acumen Explorer that will be used a platform for the primary small molecule screen. Mouse embryonic fibroblasts (MEFs) are cultured in 1536-well plates using DMEM + 10% FBS. Twenty-four hrs after plating, test compounds (solubilized in DMSO) are delivered and incubated with the cells for 24 hrs at 37 degree Celsius. Following the incubation, media with compound is aspirated and the cells are fixed in 4% paraformaldehyde (PFA) containing PBS + 0.2% TX-100. Next, PFA is aspirated, cells are washed two times with PBS plus 0.2% TX-100 and the cells are blocked for 1 hr at room temperature (blocking buffer: LiCOR Blocking Buffer plus 0.2% TX-100). This is followed by aspiration and staining with Alexa-488 conjugated-phospho-rpS6 Ser235/236 antibody for 2 hours at room temperature (Cell Signaling Technology # 4803, 1:50 dilution in blocking buffer). Cells are washed two times with PBS plus 0.2% TX-100, and stained with 10 uM propidium iodide (PI) for 20-25 minutes for cell number measurement (1:500 dilution of Hoescht staining is also added for IN Cell imaging). Active wells which are selected (based on Acumen results) are imaged on the IN Cell 1000 (GE Healthcare) using the D360/40X and HQ480/40X excitation filters for the Hoechst and Alexa-488 cytoplasmic stains, respectively. The fluorescence emission filters used were HQ460/40M and HQ535/50M for the Hoechst and Alexa-488 cytoplasmic stains, respectively. The normalized phospho-S6 staining is calculated as the ratio of […] for the single concentration rapamycin control (7.5 nM) and DMSO columns. […] Inhibition of the pathway is defined based on the normalized phospho-S6 intensity in rapamycin treated cells. Each treatment is reported as the % positive cells in the well, where thresholds are defined by selecting wells with the highest and lowest signal and differentiating between the % non-active and % active populations. […]
For orientation: In qHTS, concentration-response curves come from the screen itself.
In the case of `COc1ccc(CNC(=O)C2CCN(S(=O)(=O)c3ccc(C)cc3)CC2)cc1`, the Potency entry is “inactive”.

For `Cc1ccc(-n2cnc3cc(C(=O)NCCC4=CCCCC4)ccc32)cc1Cl`, the Potency entry was “inactive”.

With `Cc1cccc(CN2CCC(CNc3ncnc4onc(-c5ccc(Cl)cc5)c34)CC2)c1`, the Potency was 7.36 µM (active).

In the case of `O=C(Nc1ccc(C(F)(F)F)cc1)c1cc(S(=O)(=O)NC2CCCCCC2)ccc1F`, the Potency entry was “inactive”.

Take `O=C(CC1(O)C(=O)N(Cc2ccccc2)c2ccc(Br)cc21)c1ccccc1` (centres undefined): the Potency was 16.5 µM (active).

Turning to `COc1ccccc1Nc1c2c(nc3ccc(NC(=O)c4ccc(OC)c(OC)c4)cc13)CCCC2`, the Potency is 1.65 µM (active).

On to `COc1ccccc1NC(=O)c1c(NCc2ccc(C)o2)sc2c1CCC(C)C2` (centres undefined), for which the Potency entry is “inactive”.

With `COc1ccc(Nc2cc(C(=O)NCCCN(C)Cc3ccccc3)c3ccccc3n2)cc1`, the Potency entry is “inactive”.

In the case of `CCCc1cc(N2CCN(c3ccccc3)CC2)n2cnnc2n1`, the Potency entry was “inactive”.

`COc1ccc(-n2ncc(C(=O)N3CCN(C4CCCCC4)CC3)c2C2CCN(C(=O)OC(C)(C)C)CC2)cc1`: the Potency entry is “inactive”.

Turning to `CCc1nnc(NC(=O)c2nc(S(=O)(=O)Cc3ccc(C)cc3)ncc2Cl)s1`, the Potency is 20.7 µM (active).

Regarding `CC(C)CN(CC(C)C)S(=O)(=O)c1ccc(C(=O)Nc2sc3c(c2C(N)=O)CC(C)(C)NC3(C)C)cc1`, the Potency result was “inactive”.

Consider `O=C(Cn1c(-c2cccs2)cc2ccccc21)NCCCN1CCN(c2ccc(F)cc2)CC1`, for which the Potency was 14.7 µM (active).

On to `COc1ccc(S(=O)(=O)N(Cc2nc(-c3cccc(C)c3)no2)C2CCCCC2)cc1`, for which the Potency result is “inactive”.

Consider `O=C(NCC1CCN(Cc2cccc(F)c2)CC1)c1cc2ccc3cccnc3c2[nH]1`, for which the Potency entry was “inactive”.

In the case of `CCc1ccc(Sc2cc(C(=O)NCCCN3CCCC(C)C3)c3ccccc3n2)cc1` (centres undefined), the Potency entry was “inactive”.

In the case of `COc1ccc(NC(=O)C2CCCN(S(=O)(=O)c3cccc4nonc34)C2)cc1Cl` (centres undefined), the Potency entry was “inactive”.

Regarding `CCC(=O)Nc1cc(-c2nc3cc(C)cc(C)c3o2)ccc1C`, the Potency result is “inactive”.

For the compound `CC(C)c1ccc(NC(=O)CSC2=Nc3ccccc3C3=NC(CCC(=O)NCc4ccc(F)cc4)C(=O)N23)cc1` (centres undefined), the Potency result is “inactive”.

In the case of `CCN1CCOC(=O)C1CC(=O)Nc1ccc(Br)cc1` (centres undefined), the Potency entry was “inactive”.

Take `Cc1cc(C)c(NC(=O)Cn2c(=O)n(CCC(=O)NCc3ccc4c(c3)OCO4)c(=O)c3ccccc32)c(C)c1`: the Potency entry is “inactive”.

As to `CCOc1ccc(CNC(=O)CCCc2cn(C)c3ccccc23)cc1OC`, the Potency result is “inactive”.

Take `CCN1C(C(=O)c2ccccc2)=C(OC(=O)COc2ccc(OC)cc2)c2ccccc2S1(=O)=O`: the Potency entry is “inactive”.

On to `COc1ccc(OC)c(NC(=O)c2c(NCc3ccc(C)o3)sc3c2CCCCC3)c1`, for which the Potency result was “inactive”.

As to `COc1ccc(-c2ccc3c(N)c(C(=O)Nc4ccc(C(F)(F)F)cc4)sc3n2)cc1OC`, the Potency was 0.233 µM (active).

In the case of `COc1ccc(NC(=O)Cn2c(=O)n(Cc3ccco3)c(=O)c3cc(OC)c(OC)cc32)cc1`, the Potency is 14.7 µM (active).

`COc1ccc(NC(=O)c2c(NCc3ccc(C)o3)sc3c2CCC(C)C3)cc1` (centres undefined): the Potency entry is “inactive”.

`CCOc1ccc(S(=O)(=O)Nc2cc(Cl)ccc2OC)c2cccnc12`: the Potency entry was “inactive”.

Turning to `Cc1cccc(OCc2ccc(-c3nc(C#N)c(NCCN(C)C)o3)o2)c1`, the Potency was 5.85 µM (active).

On to `Cc1ccc(-c2nn3c(=O)cc(CN4CCN(C(=O)Nc5cc(Cl)ccc5C)CC4)nc3s2)cc1`, for which the Potency result was “inactive”.

Regarding `Cc1ccc2nc(/C(C#N)=C/c3cccc(Br)c3)[nH]c2c1`, the Potency entry was “inactive”.

Take `CCC(C)NC(=O)c1sc2nc(C)c(C(=O)Nc3ccc(C)cc3C)c(-c3ccc(Cl)cc3)c2c1N` (centres undefined): the Potency entry was “inactive”.

For the compound `CC(=O)c1ccc(NC(=O)CC2Nc3cccc4cccc(c34)NC2=O)cc1` (centres undefined), the Potency result was “inactive”.

With `CCOC(=O)c1c(NC(=O)c2nc(S(C)(=O)=O)ncc2Cl)sc(C(C)=O)c1C`, the Potency is 5.85 µM (active).

As for `COc1ccc(Nc2cc(C)nc3c(C)c(C)ccc23)cc1`, the Potency entry was “inactive”.

As to `CCN(CC)CCCNc1ncnc2c1cnn2-c1ccc(C)c(C)c1`, the Potency result is “inactive”.

On to `CC(C)c1cnc2c(c1SCC(=O)c1ccc(Cl)cc1)c(=O)n(C)c(=O)n2C`, for which the Potency result is “inactive”.

Regarding `CCOC(=O)c1ccccc1Nc1cc(C)nc2nc(-c3ccco3)nn12`, the Potency result is “inactive”.

Consider `O=S(=O)(c1ccc(-c2csc(=Nc3ccc(OC(F)(F)Cl)cc3)n2CCCO)cc1)N1CCCC1`, for which the Potency is 1.85 µM (active).

In the case of `O=C1CSC2(C(=O)N(Cc3cccc(C(F)(F)F)c3)c3ccccc32)N1c1ccc(F)c(F)c1` (centres undefined), the Potency entry was “inactive”.

With `COc1ccccc1NC(=O)c1c(NCc2ccc(C)o2)sc2c1CCCCC2`, the Potency entry was “inactive”.

Regarding `COc1cc(CNc2ccc3c(c2)ncn3C(C)C)cc(OC)c1OC`, the Potency entry is “inactive”.

Turning to `CCc1ccccc1NS(=O)(=O)c1ccc2[nH]cc(C(=O)NC3CCCC3)c(=O)c2c1`, the Potency result was “inactive”.

Take `Cc1ccc(NC(=O)c2c(C)oc3ccc(O)c(CN4CCCCCC4)c23)c(C)c1`: the Potency result was “inactive”.

With `Cc1ccc(-n2ncc(C(=O)NCCCN3CCc4ccccc4C3)c2C2CCN(C(=O)OC(C)(C)C)CC2)cc1C`, the Potency is 20.7 µM (active).

Regarding `CCN1CCOC(=O)C1CC(=O)Nc1ccc(C)c(Cl)c1` (centres undefined), the Potency entry was “inactive”.

For `CC(C)c1ccc(S(=O)(=O)Nc2ccc3oc4c(c3c2)C(=O)CC(C)(C)C4)cc1`, the Potency entry was “inactive”.

For `COc1ccc(NC(=O)C2CCC(CNS(=O)(=O)c3ccc(Br)s3)CC2)cc1OC` (centres undefined), the Potency result is “inactive”.

With `COc1ccc(OC)c(NS(=O)(=O)c2ccc3c(c2)C(C)(C)C(=O)N3C)c1`, the Potency result was “inactive”.

For the compound `Cc1c(Cl)ccc2sc(NC(=O)c3ccc(S(=O)(=O)N4CCCc5ccccc54)cc3)nc12`, the Potency result was “inactive”.

With `CCCCN1C(=O)C(O)(c2c(C)[nH]c3ccccc23)c2cc(Br)ccc21` (centres undefined), the Potency result is “inactive”.

With `Cc1ccc(Cn2c(=O)n(CCCCC(=O)NCc3ccccc3Cl)c(=O)c3ccccc32)cc1`, the Potency result was “inactive”.

Consider `Cc1cc(-c2ccc(C)c(S(=O)(=O)N3CCOc4ccc(Cl)cc43)c2)on1`, for which the Potency result is “inactive”.

As to `COc1ccc2c(c1)CC(C(=O)Nc1cc(Cl)ccc1C)CO2` (centres undefined), the Potency entry is “inactive”.

Consider `Cc1ccc(CNCc2c(C(=O)O)n(Cc3ccc(C)cc3)c3cc(C)ccc23)cc1`, for which the Potency entry was “inactive”.

Consider `O=C(Nc1ccc(F)c(Cl)c1)c1cc(S(=O)(=O)N2CCc3ccccc3C2)ccc1F`, for which the Potency entry is “inactive”.

As to `COc1ccc(OC)c(NC(=O)c2nc(S(=O)(=O)Cc3ccc(F)cc3)ncc2Cl)c1`, the Potency is 2.33 µM (active).

With `Cc1ccc(CN2C(=O)C(=O)c3cc(Br)cc(C)c32)cc1`, the Potency was 5.85 µM (active).

As to `N#Cc1ccc(-c2cccs2)nc1SCC(=O)Nc1cccc(C(F)(F)F)c1`, the Potency entry is “inactive”.
